Assay outcomes from PubChem.
Compounds with a hit are over-represented: about 2.7% of the library has one in this group of screens.
KDM5B inhibitor: inhibitors of human KDM5B histone demethylase. KDM5B demethylase, FDH-coupled NADH fluorescence (FDH is formaldehyde dehydrogenase). 220,000 compounds, 2.6% hits. Potency, µM (series often up to 57.7 µM), most hits filed as inhibitors; active = well fitted inhibition curve with a large enough effect; inconclusive = small, poorly fitted or top-dose-only effect; inactive = no such curve, though single readings can be large or run the other way; note: potency is the fitted concentration of half-maximal effect; 0% is about no effect; nearly all actives have a fitted effect of over 70% in size
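Inhibition is measured as reduced NADH fluorescence generation from FDH coupling to formaldehyde release. Truncated KDM5BΔAP at 200 nM final acts on H3K4me3 peptide (12.5 µM in substrate mix) in pH 7.5 HEPES buffer with Tween-20, 30 min, room temperature.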
IP6K1 inhibitor: blocks human inositol hexakisphosphate kinase 1; IP6K1 kinase, ADP-Glo luminescence, 2 h; active compounds read low; 140,000 compounds, 0.81% hits; activity change, % (series mostly up to about 58 µM); in the data active = activity change below about -25%; note: % is set by controls: 0 for no effect and ±100 for the full control effect
Target sequence (Q92551 whole entry, looked up): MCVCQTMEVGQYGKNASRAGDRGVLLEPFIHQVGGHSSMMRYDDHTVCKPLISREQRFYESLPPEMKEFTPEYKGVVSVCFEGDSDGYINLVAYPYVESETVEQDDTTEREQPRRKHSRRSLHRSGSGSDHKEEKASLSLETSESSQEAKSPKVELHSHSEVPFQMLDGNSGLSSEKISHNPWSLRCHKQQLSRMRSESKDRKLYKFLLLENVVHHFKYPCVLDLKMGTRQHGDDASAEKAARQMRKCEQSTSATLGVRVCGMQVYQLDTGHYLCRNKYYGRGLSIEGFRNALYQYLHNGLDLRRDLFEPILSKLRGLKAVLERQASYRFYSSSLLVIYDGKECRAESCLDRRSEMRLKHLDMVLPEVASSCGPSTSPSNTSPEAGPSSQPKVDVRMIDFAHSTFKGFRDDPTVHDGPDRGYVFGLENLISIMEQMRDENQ
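ADP-Glo luminescence measures ADP made by human IP6K1 during a 2 h RT reaction with ATP/IP6 (mix at 1.3 mM/130 uM); top library doses 57.5 and 19.1 uM final.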
* hit, by the source's call; i = inactive; ? = inconclusive; · = not tested or not shown.

SMILES	KDM5B inhibitor	IP6K1 inhibitor
CCOC(=O)[C@H]1CN(C(=O)OCC)[C@]2(C)C(=O)N(CCOC(C)=O)c3ccccc3[C@H]12	·	0.4
O=C(c1ccc(F)cc1)N1C[C@@H]2C[C@H](C1)c1ccc(-c3cncnc3)c(=O)n1C2	39.8µM*	0.1
CN(C)CC(=O)N1C[C@@H]2C[C@H](C1)c1c(-c3cccc(C#N)c3)ccc(=O)n1C2	i	-2.0
O=C(C1CCCCC1)N1C[C@@H]2C[C@H](C1)c1ccc(C3CCCCC3)c(=O)n1C2	?	10.9
Cc1cccc(CN2C[C@@H]3C[C@H]2C(=O)N(C)c2ccccc2O3)n1	?	2.8
COc1ccc([C@@H]2CN(C(=O)Nc3ccc(C)cc3)[C@@H]3C4CCN(CC4)[C@@H]32)cc1	i	8.9
CSCC(=O)N1C[C@@H]2C[C@H](C1)c1ccc(-c3cccc(C(F)(F)F)c3)c(=O)n1C2	35.5µM*	9.4
CN1CCN(C(=O)Cc2c[nH]c3ncc(-c4ccc(Cl)cc4)cc23)CC1	31.6µM*	-10.0
CCOC(=O)[C@@H]1[C@H]2c3ccccc3N(CCOC)C(=O)[C@H]2N(C(=O)CC(C)C)[C@@H]1c1ccccc1	·	2.0
COc1cc2c(cc1OCC1CC1)NC(=O)C21CCN(c2ccnc(C)n2)CC1	i	-15.7
CN(C)CC(=O)Nc1ccc2n(c1=O)C[C@H]1C[C@@H]2CN(C(=O)c2ccc(F)cc2)C1	i	-4.9
CCOC(=O)[C@H]1CN(C(=O)CC2CCCC2)[C@]2(C)C(=O)N(CC3CC3)c3ccccc3[C@H]12	·	6.7
Cc1ncc2c(c1CNCC1(O)CNCCOC1)CCNC2 (configuration not stated)	28.2µM*	12.3
CCOC(=O)[C@H]1CN(C(=O)c2cc(C)oc2C)[C@]2(C)C(=O)N(CCOC)c3ccccc3[C@H]12	·	14.0
O=C(c1cnccn1)N1C[C@@H]2C[C@H](C1)c1ccc(-c3cccc(C(F)(F)F)c3)c(=O)n1C2	17.8µM*	24.3
COc1cc2c(cc1OCc1ccccc1)N([S+](=O)([O-])c1cccnc1)CC21CCN(C)CC1	i	6.0
CC(N)Cc1ccc2oc3ccccc3c2c1 (configuration not stated)	i	·
O=C(c1ccccc1)N1C[C@@H]2C[C@H](C1)c1ccc(-c3cncnc3)c(=O)n1C2	39.8µM*	-6.2
CCOC(=O)[C@H]1CN(C(=O)Cc2ccccc2)[C@]2(C)C(=O)N(CC3CC3)c3ccccc3[C@H]12	·	-0.9
O=c1c(-c2cccs2)ccc2n1C[C@H]1C[C@@H]2CN(C2CCOCC2)C1	35.5µM*	-1.5
N#Cc1ccc(C(=O)N2C[C@@H]3C[C@H](C2)c2c(-c4ccc(Cl)cc4)ccc(=O)n2C3)cc1	i	-0.1
O=C(O)CSCC(=O)N1C[C@@H]2C[C@H](C1)c1ccc(-c3cccc(C(F)(F)F)c3)c(=O)n1C2	31.6µM*	12.0
O=C(O)C1=NOC2CN(CC3CCOCC3)CC12 (configuration not stated)	i	5.9
O=C(O)C1=NOC2CN(Cc3ccncc3)CC12 (configuration not stated)	?	2.5
CCOC(=O)[C@H]1CN(C(=O)c2ccno2)[C@]2(C)C(=O)N(CC3CC3)c3ccccc3[C@H]12	·	6.1
SMILES	KDM5B inhibitor	IP6K1 inhibitor
Cc1nc(CCN)no1	i	15.0
CN1CCN(C(=O)Cc2c[nH]c3ncc(-c4ccc(F)c(Cl)c4)cc23)CC1	39.8µM*	1.1
O=C(Nc1ccc2n(c1=O)C[C@H]1C[C@@H]2CN(C2CCOCC2)C1)c1ccccc1	?	-1.5
O=C(O)CCCC(=O)N1C[C@@H]2C[C@H](C1)c1ccc(-c3ccc(Cl)cc3)c(=O)n1C2	39.8µM*	-3.1
O=C(c1ccccc1)N1C[C@@H]2C[C@H](C1)c1c(/C=C/c3ccc(Cl)cc3)ccc(=O)n1C2	35.5µM*	-3.0
COc1cc2c(cc1Oc1ccccc1)NC(=O)C21CCN(C(=O)c2cnccn2)CC1	i	-14.5
CCn1cc(CN2CCN(C(=O)COc3ccccc3)CC2)ccc1=O	?	-2.1
Cc1cc(C(=O)N2[C@H]3CC[C@@H]2c2cnc(-c4ccc(F)cc4)nc2C3)n[nH]1	i	5.2
CCn1cc(CN2CCN(C(=O)Cc3cccs3)CC2)ccc1=O	12.6µM*	0.8
O=C(O)C1=NOC2CN(CC3CCNC3)CC12 (configuration not stated)	141µM*	0.2
CN1Cc2ccccc2-n2ccnc2C12CCN(C(=O)c1ccc(C(F)(F)F)cc1)CC2	i	30.8
COc1cc2c(cc1OCc1ccccc1)N(C(=O)c1cc3ccccc3n1C)CC21CCN(C)CC1	?	-14.3
CCOC(=O)[C@@H]1[C@H]2c3ccccc3N(C)C(=O)[C@H]2N(C(=O)NC2CCCC2)[C@@H]1c1ccccc1	·	15.2
Cc1ccccc1-c1nn2c(=O)cc(CN3CCN(C(=O)COc4ccccc4Cl)CC3)nc2s1	i	7.6
CN1CCN(C(=O)Cc2ccc(Cl)cc2Cl)CC1	i	·
